1 sequence from paper PMC7862700, “An all-to-all approach to the identification of sequence-specific readers for epigenetic DNA modifications on cytosine” can be followed below.

Holding throughout (test): DAPPL (digital affinity profiling via proximity ligation, sequencing); 10 mM Tris-HCl pH 7.5, 50 mM NaCl, 1 mM DTT, 4% glycerol, room temperature, 30 min; GST-TFs on glutathione beads, 16-mer random dsDNA library, 0.1% formaldehyde crosslink after washing; high values mean tight binding
In assay [1] the target is T1, FLI1 (Homo sapiens, UniProt Q01543 1-452).
T1 sequence: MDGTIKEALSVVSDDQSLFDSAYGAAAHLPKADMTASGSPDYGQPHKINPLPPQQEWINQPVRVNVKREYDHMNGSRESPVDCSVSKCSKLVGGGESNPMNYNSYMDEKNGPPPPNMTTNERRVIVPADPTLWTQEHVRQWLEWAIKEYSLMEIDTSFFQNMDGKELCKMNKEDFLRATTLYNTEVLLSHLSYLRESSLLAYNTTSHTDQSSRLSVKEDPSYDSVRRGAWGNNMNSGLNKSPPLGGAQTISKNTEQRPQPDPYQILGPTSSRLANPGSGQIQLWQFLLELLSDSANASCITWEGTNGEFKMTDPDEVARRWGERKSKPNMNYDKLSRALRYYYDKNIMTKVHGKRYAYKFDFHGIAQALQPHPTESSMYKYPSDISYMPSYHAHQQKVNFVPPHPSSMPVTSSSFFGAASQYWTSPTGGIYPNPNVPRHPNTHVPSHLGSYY
Conditions: protein: recombinant; tags: N-terminal GST; dsDNA, one strand shown. In short, it runs like this:
(§1)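 The binding signal reported is, for every hexamer, its read frequency for a factor over its read frequency for the tag-only sample. Reads came from pools of yeast-expressed, GST-fused human transcription factors on glutathione beads, barcoded with DNA and mixed with that sample, which were incubated with 200 nmole of a random double-stranded 16-mer DNA library in Tris/NaCl/DTT/glycerol buffer at room temperature for 30 min. After washing, the pools were crosslinked with 0.1% formaldehyde, proximity-ligated with BsaI/T4 ligase for 1 h at 37 °C, PCR-amplified and sequenced on an Illumina NextSeq500.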

The target of assay [2] is T2, ELK1 (Homo sapiens, UniProt P19419 1-428).
T2 sequence: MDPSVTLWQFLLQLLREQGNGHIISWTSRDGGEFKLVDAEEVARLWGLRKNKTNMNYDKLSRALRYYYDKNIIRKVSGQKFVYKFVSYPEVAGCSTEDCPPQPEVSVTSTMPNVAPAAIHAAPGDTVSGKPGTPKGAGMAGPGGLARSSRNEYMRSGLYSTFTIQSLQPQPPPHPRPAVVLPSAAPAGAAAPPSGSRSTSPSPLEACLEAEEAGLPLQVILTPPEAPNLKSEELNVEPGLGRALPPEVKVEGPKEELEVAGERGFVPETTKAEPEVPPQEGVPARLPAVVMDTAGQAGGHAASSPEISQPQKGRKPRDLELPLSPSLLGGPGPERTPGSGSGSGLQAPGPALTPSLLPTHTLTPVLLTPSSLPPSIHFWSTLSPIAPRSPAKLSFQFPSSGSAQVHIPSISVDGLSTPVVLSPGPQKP
The settings on record: protein: recombinant; tags: N-terminal GST; dsDNA, one strand shown. In short, it runs like this:
as §1

In assay [3] the target is T3, GABPA (Homo sapiens, UniProt Q06546 1-454).
T3 sequence: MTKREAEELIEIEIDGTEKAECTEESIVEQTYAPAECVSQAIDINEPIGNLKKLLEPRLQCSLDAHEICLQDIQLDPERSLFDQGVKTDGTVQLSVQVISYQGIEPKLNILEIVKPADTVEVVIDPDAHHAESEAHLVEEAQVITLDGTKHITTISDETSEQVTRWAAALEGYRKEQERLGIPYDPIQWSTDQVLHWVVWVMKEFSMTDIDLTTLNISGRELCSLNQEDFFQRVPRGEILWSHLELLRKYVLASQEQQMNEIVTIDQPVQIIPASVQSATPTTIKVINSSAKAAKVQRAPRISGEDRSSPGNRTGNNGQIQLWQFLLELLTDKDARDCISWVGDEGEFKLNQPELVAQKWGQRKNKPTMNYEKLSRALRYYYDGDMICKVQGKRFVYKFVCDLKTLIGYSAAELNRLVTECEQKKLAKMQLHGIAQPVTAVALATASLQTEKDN
The settings on record: protein: recombinant; tags: N-terminal GST; dsDNA, one strand shown. A digest of the protocol: as §1

Assay [4] has as its target T4, ERG (Homo sapiens, UniProt P11308 1-479).
T4 sequence: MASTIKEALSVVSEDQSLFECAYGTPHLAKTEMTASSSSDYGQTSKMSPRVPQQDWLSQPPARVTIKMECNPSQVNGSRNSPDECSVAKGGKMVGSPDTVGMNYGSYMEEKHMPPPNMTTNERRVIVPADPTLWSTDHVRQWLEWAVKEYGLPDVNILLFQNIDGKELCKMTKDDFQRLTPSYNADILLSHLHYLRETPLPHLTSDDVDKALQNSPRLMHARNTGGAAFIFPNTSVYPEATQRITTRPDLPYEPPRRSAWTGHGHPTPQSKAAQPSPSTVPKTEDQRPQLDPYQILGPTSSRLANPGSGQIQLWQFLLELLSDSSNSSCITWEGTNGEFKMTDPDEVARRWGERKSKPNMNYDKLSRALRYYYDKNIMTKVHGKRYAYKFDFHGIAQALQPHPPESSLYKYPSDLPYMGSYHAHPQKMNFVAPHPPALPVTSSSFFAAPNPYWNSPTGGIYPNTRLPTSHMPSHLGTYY
The settings on record: protein: recombinant; tags: N-terminal GST; dsDNA, one strand shown. A digest of the protocol: as §1

Assay [5] has as its target ELF1 (Homo sapiens, UniProt P32519 1-619). The settings on record: protein: recombinant; tags: N-terminal GST; dsDNA, one strand shown. In short, it runs like this: as §1
The target in assay [6] is T5, EHF (Homo sapiens, UniProt Q9NZC4 1-300).
T5 sequence: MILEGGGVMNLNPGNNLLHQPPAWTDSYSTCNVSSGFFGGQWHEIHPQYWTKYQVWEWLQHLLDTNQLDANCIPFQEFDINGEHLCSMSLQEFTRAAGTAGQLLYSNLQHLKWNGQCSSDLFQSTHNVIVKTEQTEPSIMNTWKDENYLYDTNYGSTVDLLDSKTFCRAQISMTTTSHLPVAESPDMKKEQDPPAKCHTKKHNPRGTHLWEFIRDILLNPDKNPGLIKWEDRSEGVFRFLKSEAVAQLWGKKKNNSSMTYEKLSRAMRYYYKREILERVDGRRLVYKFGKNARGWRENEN
The settings on record: protein: recombinant; tags: N-terminal GST; dsDNA, one strand shown. A digest of the protocol: as §1

In assay [7] the target is SPI1 (Homo sapiens, UniProt P17947 1-270). Conditions: protein: recombinant; tags: N-terminal GST; dsDNA, one strand shown. A digest of the protocol:
as §1

The target of assay [8] is SPIB (Homo sapiens, UniProt Q01892 1-262). The settings on record: protein: recombinant; tags: N-terminal GST; dsDNA, one strand shown. A digest of the protocol: as §1
The target in assay [9] is T6, ELK3 (Homo sapiens, UniProt P41970 1-407).
T6 sequence: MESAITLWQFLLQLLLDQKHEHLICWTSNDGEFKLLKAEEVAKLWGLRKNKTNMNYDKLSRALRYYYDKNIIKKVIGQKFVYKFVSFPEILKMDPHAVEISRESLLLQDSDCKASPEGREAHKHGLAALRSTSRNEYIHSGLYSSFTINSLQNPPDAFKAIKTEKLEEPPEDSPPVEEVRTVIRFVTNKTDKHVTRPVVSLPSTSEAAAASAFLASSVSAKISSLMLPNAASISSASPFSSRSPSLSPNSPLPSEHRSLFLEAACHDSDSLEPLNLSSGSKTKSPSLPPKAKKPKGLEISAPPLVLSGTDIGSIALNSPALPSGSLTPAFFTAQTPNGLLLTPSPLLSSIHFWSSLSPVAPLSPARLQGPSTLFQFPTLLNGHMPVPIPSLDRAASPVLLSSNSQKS
Conditions: protein: recombinant; tags: N-terminal GST; dsDNA, one strand shown. In short, it runs like this:
as §1

Assay [10] concerns the target T7, FEV (Homo sapiens, UniProt Q99581 1-238).
T7 sequence: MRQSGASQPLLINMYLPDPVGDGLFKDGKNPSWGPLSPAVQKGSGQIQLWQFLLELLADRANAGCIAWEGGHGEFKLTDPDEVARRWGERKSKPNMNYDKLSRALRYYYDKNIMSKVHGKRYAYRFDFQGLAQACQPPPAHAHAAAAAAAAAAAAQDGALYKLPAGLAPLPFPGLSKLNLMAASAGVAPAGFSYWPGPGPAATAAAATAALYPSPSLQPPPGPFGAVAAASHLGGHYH
The settings on record: protein: recombinant; tags: N-terminal GST; dsDNA, one strand shown. In short, it runs like this: as §1

Assay [11] has as its target ETV5 (Homo sapiens, UniProt P41161 1-510). Conditions: protein: recombinant; tags: N-terminal GST; dsDNA, one strand shown. A digest of the protocol:
as §1

The target in assay [12] is HSF1 (Homo sapiens, UniProt Q00613 1-529). Conditions: protein: recombinant; tags: N-terminal GST; chain copies: 3; dsDNA, one strand shown. In short, it runs like this: as §1
Assay [13] concerns the target T8, SPIC (Homo sapiens, UniProt Q8N5J4 1-248).
T8 sequence: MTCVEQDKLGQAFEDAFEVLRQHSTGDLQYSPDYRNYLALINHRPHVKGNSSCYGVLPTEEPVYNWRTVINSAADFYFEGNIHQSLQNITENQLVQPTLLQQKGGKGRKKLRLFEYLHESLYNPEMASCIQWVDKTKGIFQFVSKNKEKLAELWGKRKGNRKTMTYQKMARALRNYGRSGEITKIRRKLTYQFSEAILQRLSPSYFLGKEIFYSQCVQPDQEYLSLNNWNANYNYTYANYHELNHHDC
Conditions: protein: recombinant; tags: N-terminal GST; dsDNA, one strand shown. In short, it runs like this: as §1

Assay [14] addresses ELF4 (Homo sapiens, UniProt Q99607 1-663). The settings on record: protein: recombinant; tags: N-terminal GST; dsDNA, one strand shown. In short, it runs like this: as §1
Assay [15] deals with T9, ELK4 (Homo sapiens, UniProt P28324-2 1-405).
T9 sequence: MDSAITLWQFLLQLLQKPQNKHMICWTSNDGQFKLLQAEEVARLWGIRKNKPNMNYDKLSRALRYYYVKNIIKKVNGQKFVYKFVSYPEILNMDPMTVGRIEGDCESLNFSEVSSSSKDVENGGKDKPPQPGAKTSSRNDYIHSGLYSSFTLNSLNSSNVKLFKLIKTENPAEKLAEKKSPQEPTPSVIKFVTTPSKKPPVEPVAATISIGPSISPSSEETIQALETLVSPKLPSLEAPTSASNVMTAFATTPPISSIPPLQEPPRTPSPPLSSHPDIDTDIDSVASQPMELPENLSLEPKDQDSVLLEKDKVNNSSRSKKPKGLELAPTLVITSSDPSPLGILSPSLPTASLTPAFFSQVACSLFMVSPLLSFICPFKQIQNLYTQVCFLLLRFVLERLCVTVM
Conditions: protein: recombinant; tags: N-terminal GST; dsDNA, one strand shown. A digest of the protocol:
as §1

The target in assay [16] is T10, ETV2 (Homo sapiens, UniProt O00321 1-342).
T10 sequence: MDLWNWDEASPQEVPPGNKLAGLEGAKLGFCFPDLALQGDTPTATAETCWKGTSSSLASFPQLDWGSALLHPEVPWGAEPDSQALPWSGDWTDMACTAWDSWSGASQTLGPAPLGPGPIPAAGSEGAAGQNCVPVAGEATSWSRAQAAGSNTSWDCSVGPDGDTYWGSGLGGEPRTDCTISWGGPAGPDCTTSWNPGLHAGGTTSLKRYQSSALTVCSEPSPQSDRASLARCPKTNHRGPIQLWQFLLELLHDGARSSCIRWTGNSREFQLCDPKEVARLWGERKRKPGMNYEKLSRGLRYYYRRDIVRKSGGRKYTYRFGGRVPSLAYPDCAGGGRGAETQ
Conditions: protein: recombinant; tags: N-terminal GST; dsDNA, one strand shown. In short, it runs like this:
as §1

The target of assay [17] is T11, ELF3 (Homo sapiens, UniProt P78545 1-371).
T11 sequence: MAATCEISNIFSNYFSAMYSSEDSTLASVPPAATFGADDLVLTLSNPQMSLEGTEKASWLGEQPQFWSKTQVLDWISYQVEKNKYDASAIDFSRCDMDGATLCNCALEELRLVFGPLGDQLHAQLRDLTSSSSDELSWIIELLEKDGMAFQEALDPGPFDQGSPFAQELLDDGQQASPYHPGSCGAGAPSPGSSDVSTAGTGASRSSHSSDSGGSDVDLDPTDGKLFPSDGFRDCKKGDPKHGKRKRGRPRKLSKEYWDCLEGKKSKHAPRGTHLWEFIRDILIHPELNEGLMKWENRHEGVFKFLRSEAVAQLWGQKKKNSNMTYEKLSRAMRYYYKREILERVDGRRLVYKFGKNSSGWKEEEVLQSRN
The settings on record: protein: recombinant; tags: N-terminal GST; dsDNA, one strand shown. In short, it runs like this:
as §1

The target of assay [18] is CRX (Homo sapiens, UniProt O43186 1-299). Conditions: protein: recombinant; tags: N-terminal GST; dsDNA, one strand shown. In short, it runs like this:
as §1

Assay [19] has as its target ETV1 (Homo sapiens, UniProt P50549 1-477). Conditions: protein: recombinant; tags: N-terminal GST; dsDNA, one strand shown. A digest of the protocol: as §1

Chain of CRX (O43186 whole entry): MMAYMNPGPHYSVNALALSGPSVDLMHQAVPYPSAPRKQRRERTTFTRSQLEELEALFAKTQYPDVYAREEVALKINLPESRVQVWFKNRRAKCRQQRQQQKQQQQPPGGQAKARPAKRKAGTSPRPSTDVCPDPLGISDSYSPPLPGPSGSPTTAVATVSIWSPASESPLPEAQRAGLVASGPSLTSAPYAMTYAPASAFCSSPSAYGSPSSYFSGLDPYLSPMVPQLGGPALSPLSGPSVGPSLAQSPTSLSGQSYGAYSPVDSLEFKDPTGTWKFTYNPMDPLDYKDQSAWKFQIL
Chain of ELF4 (Q99607 whole entry): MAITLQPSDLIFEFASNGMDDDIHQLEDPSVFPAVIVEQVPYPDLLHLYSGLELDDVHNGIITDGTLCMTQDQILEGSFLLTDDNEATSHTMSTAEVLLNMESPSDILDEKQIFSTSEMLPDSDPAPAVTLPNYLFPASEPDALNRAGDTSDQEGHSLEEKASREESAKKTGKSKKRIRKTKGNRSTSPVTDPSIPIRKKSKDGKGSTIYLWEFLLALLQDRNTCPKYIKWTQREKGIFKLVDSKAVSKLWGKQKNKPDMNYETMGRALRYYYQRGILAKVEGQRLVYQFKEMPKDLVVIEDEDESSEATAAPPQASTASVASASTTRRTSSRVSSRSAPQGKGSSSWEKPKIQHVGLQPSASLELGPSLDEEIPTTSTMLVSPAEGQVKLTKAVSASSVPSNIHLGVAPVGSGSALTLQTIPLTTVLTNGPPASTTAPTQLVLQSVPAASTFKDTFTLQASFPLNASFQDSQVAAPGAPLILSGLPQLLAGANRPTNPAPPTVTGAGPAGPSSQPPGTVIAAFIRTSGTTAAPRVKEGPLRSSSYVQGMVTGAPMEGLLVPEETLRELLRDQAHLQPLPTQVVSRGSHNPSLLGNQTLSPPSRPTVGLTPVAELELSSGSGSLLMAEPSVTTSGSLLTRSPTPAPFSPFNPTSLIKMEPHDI
Chain of ETV5 (P41161 whole entry): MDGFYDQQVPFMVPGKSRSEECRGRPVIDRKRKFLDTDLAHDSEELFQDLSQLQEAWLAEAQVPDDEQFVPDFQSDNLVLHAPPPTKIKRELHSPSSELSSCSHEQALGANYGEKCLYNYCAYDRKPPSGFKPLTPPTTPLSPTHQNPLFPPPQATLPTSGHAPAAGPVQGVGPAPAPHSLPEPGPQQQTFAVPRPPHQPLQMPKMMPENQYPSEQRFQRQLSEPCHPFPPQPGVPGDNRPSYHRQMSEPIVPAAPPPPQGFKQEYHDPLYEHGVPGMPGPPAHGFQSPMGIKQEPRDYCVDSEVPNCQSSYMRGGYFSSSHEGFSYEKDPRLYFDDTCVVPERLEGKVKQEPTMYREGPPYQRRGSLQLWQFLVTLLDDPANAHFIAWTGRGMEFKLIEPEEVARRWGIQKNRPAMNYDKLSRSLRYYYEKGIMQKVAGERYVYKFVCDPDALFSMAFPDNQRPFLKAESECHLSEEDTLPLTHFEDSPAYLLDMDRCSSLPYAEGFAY
Chain of ELF1 (P32519 whole entry): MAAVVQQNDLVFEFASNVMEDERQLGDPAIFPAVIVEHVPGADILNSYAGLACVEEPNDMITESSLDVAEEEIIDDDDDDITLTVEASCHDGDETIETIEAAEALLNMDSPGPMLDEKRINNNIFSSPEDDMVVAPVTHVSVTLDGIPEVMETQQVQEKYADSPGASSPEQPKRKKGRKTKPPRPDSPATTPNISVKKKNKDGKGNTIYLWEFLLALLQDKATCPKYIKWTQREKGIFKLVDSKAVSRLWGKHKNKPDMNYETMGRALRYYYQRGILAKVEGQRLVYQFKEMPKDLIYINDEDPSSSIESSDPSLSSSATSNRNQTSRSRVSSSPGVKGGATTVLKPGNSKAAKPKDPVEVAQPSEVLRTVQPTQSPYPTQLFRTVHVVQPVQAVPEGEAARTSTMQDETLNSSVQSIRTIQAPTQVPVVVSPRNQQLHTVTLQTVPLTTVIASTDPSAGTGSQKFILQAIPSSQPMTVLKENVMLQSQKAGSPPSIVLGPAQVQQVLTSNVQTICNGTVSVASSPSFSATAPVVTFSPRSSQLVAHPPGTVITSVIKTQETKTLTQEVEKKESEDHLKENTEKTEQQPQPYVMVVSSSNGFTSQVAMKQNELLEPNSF
Chain of SPIB (Q01892 whole entry): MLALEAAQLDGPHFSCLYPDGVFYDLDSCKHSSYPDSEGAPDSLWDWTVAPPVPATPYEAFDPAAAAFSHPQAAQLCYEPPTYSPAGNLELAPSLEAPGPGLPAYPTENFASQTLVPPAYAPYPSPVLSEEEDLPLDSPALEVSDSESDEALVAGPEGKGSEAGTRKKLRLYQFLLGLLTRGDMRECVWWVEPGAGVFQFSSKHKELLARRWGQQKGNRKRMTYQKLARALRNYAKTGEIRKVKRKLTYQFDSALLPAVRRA
Chain of ETV1 (P50549 whole entry): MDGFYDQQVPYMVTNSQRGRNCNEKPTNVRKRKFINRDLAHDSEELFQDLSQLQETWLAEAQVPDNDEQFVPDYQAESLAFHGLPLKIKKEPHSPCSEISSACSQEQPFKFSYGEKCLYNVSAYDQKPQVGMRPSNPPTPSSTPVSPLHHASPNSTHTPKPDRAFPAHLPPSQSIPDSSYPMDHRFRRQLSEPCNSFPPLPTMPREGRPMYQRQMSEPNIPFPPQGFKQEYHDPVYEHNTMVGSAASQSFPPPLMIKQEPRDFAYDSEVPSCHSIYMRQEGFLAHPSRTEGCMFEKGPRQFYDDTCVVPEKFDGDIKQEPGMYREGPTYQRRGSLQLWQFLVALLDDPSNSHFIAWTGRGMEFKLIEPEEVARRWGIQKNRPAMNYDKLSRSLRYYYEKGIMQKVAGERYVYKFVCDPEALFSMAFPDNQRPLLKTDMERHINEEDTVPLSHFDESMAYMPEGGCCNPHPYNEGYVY
Chain of HSF1 (Q00613 whole entry): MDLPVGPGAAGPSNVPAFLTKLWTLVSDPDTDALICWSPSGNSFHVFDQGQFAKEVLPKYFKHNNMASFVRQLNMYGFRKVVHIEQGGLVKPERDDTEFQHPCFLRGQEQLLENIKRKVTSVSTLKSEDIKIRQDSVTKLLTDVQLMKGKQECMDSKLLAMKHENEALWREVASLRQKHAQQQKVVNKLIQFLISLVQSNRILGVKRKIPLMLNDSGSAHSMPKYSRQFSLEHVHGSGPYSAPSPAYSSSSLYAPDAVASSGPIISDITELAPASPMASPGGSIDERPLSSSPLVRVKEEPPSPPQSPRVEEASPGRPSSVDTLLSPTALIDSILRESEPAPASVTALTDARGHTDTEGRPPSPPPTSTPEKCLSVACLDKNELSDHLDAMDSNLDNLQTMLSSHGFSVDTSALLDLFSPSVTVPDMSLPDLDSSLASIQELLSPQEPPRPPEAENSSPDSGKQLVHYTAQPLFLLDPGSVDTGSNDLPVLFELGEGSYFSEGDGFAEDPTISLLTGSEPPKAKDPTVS

In the case of AATATA, the binding signal in assay [1] was 1.28 fold enrichment (6-mer frequency, TF over GST control); in [2], 1.38 fold enrichment (6-mer frequency, TF over GST control); in assay [3], 1.35 fold enrichment (6-mer frequency, TF over GST control); in [4], 1.33 fold enrichment (6-mer frequency, TF over GST control); in assay [5], 1.37 fold enrichment (6-mer frequency, TF over GST control); in assay [6] it was 1.42 fold enrichment (6-mer frequency, TF over GST control). The binding signal in assay [7] is 1.37 fold enrichment (6-mer frequency, TF over GST control); in [8], 1.28 fold enrichment (6-mer frequency, TF over GST control); in assay [9], 1.43 fold enrichment (6-mer frequency, TF over GST control); in [10], 1.3 fold enrichment (6-mer frequency, TF over GST control); in assay [11], 1.33 fold enrichment (6-mer frequency, TF over GST control); in assay [12], 1.38 fold enrichment (6-mer frequency, TF over GST control). Further, the binding signal in [13] is 1.29 fold enrichment (6-mer frequency, TF over GST control); in [14] it was 1.3 fold enrichment (6-mer frequency, TF over GST control); in assay [15] it was 1.39 fold enrichment (6-mer frequency, TF over GST control); in [16], 1.35 fold enrichment (6-mer frequency, TF over GST control); in [17] it was 1.5 fold enrichment (6-mer frequency, TF over GST control); in assay [18] it was 1.62 fold enrichment (6-mer frequency, TF over GST control). Moreover, the binding signal in [19] is 1.39 fold enrichment (6-mer frequency, TF over GST control).
